Several values for one entry are separate records, joined by “and”; a condition that tells them apart may be missing. Equal entries are not always repeated. Inconclusive results are not listed. A call without a number means that no potency is given here. A structure can be active in one record and inactive in another. Activity calls are given as the source filed them. Calls come from the whole dose curve; as a rule, active = well fitted inhibition curve with a large enough effect in the repeat runs; inconclusive = weak or mixed curves; inactive = no such curve, though single readings can be large or run the other way.
Potency is the fitted concentration of half-maximal effect.

Sequence of Cytochrome P450 2C19 (Homo sapiens) (P33261 whole entry, looked up): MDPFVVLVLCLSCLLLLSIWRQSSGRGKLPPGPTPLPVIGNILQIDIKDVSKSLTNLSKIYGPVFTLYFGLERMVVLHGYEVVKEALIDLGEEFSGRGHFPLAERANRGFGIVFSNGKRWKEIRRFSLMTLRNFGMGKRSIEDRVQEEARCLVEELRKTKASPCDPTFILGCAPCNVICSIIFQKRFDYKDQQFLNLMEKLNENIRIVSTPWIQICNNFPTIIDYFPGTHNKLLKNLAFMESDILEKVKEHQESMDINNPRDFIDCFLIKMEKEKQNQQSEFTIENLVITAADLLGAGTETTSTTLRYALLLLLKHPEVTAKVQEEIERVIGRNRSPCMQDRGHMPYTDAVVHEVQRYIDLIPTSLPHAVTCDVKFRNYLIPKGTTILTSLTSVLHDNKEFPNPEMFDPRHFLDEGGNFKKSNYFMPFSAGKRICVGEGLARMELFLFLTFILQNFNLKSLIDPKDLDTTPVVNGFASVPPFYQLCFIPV

This experiment concerns the target Cytochrome P450 2C19 (Homo sapiens) (UniProt P33261). In words: Cytochrome P450 Family 2 Subfamily C Member 19 (CYP2C19) small molecule antagonists: luciferase reporter qHTS assay (AID 1671197). Note: nearly all actives have a fitted effect of over 65% in size. As to conditions: P450-Glo CYP2C19 enzyme, luciferin luminescence, 1 h; series mostly up to 115 µM. The text has this:
National Center for Advancing Translational Sciences [NCATS]
U.S. Environmental Protection Agency [EPA]
National Institutes of Environmental Health Sciences [NIEHS]
National Toxicology Program [NTP]
U.S. Food and Drug Administration [FDA]
Cytochrome P450 (CYP) enzymes are membrane-bound hemeproteins that play a key role in metabolism of drugs and xenobiotics. Evaluation of the effect of chemicals on CYP isozymes is useful to minimize the adverse drug reactions and toxicities in drug development process. Tox21 chemicals were tested for their effect on CYP enzyme activities by using P450-Glo (TM) screening systems (Promega Corporation, Madison, WI). These systems provide a luminescent method containing proluciferin substrates and are converted to luciferin products by CYP isozymes. The luciferin products formed are detected with a luciferin detection reagent, and the amount of light produced is proportional to CYP activity. P450-Glo (TM) CYP2C19 screening system (Catalog. No. V9880) was used to detect the compounds that interfere in CYP2C19 activity. The positive control compound used for CYP2C19 assay is ketoconazole (Sigma-Aldrich, St. Louis, MO).
Tox21 Assay Protocol Summary:
Two ul of enzyme-substrate mix was dispensed into medium binding white/solid 1536-well plates (Greiner Bio-One North America Inc., Monroe, NC) using a BioRaptr Flying Reagent Dispenser (FRD, Beckman Coulter, Brea, CA). Compounds dissolved in DMSO and positive control (ketoconazole) were transferred to the assay plates at 23 nl using a Pintool station (Wako, San Diego, CA). The assay plates were incubated at room temperature for 10 min. Then 2 ul of NADPH regeneration solution was added to each well of the assay plates using an FRD and incubated at 37C for 1 h. The reaction was stopped by adding 4 ul of detection reagent using an FRD and after 20 min incubation at room temperature the luminescence signal was measured using a ViewLux plate reader (Perkin Elmer, Shelton, CT). Data were expressed as relative luminescence units.
A general note: In a reporter assay the amount or activity of a reporter protein is the signal.
For the compound `CC(C)Oc1ccc2c(=O)c(-c3ccccc3)coc2c1`, the Potency result was “inactive”.
In the case of `C/C=C/C(=O)O`, the Potency entry was “inactive”.
The same measure for `COC(=O)c1ccccc1`: “inactive”; for `COC(C)COC(C)COC(C)CO` (stereo not given): “inactive”; for `Cc1cccc(C(=O)O)c1`: “inactive”.
As for `OC(CCl)CCl`, the Potency entry is “inactive”.
Turning to `COC(=O)Nc1nc2ccc(S(=O)c3ccccc3)cc2[nH]1` (stereo not given), the Potency was 79.6 µM (active) and inactive.
On to `c1cc(N(CC2CO2)CC2CO2)ccc1OCC1CO1` (stereo not given), for which the Potency result was “inactive and 79.6 µM (active)”.
As for `COc1c(Cl)c(Cl)c(Cl)c(Cl)c1Cl`, the Potency entry was “inactive”.
The same measure for `CCCCNS(=O)(=O)c1ccccc1`: 7.01 µM (active) and 17.8 µM (active); for `CCC(C)CO` (stereo not given): 35.1 µM (active) and inactive; for `c1ccncc1`: “inactive”.
Next, `CC(C)OB(OC(C)C)OC(C)C`: 40 µM (active) and inactive; `Cc1c(C(N)=O)cc([N+](=O)[O-])cc1[N+](=O)[O-]`: “inactive”.
As for `CC(=O)C1(C)CC2=C(CCCC2(C)C)CC1C` (stereo not given), the Potency result is “inactive”.
`C[C@]12CC[C@H]3[C@@H](CCC4=CC(=O)CC[C@@]43C)[C@@H]1CC[C@@H]2C(=O)CO`: the Potency is 7.1 µM (active) and 8.71 µM (active).
Consider `COc1cccc2c1C(=O)c1c(O)c3c(c(O)c1C2=O)C[C@@](O)(C(=O)CO)C[C@@H]3O[C@H]1C[C@H](N)[C@H](O)[C@H](C)O1`, for which the Potency result was “inactive”.
As to `O=[N+]([O-])c1ccc2c(c1)Cc1ccccc1-2`, the Potency is 22.4 µM (active) and 20 µM (active).
For `COC(=O)CCC(=O)OC`, the Potency result is “inactive”.
Take `CN(C)CCN(Cc1cccs1)c1ccccn1`: the Potency entry was “inactive”.
On to `CN(C)CCC=C1c2ccccc2CCc2ccccc21`, for which the Potency was 7.97 µM (active) and 31.7 µM (active).
In the case of `O=C(COc1ccc(Cl)cc1)N1CCN(Cc2ccc3c(c2)OCO3)CC1`, the Potency was 17.8 µM (active) and 17.4 µM (active).
Next, `Cc1cccc([N+](=O)[O-])c1C`: “inactive”.
For `C=C(C)C(=O)OCCOC(=O)C(=C)C`, the Potency result is “inactive”.
The same measure for `OC1CCCCCCCCCCC1`: “inactive”; for `COc1ccccc1/C=C/C=O`: 39.9 µM (active).
Turning to `CC(CCC(=O)O)(c1ccc(O)cc1)c1ccc(O)cc1`, the Potency was 71.8 µM (active) and 35.6 µM (active).
As for `OC[C@H]1O[C@@H]2O[C@H]3[C@H](O)[C@@H](O)[C@@H](O[C@H]4[C@H](O)[C@@H](O)[C@@H](O[C@H]5[C@H](O)[C@@H](O)[C@@H](O[C@H]6[C@H](O)[C@@H](O)[C@@H](O[C@H]7[C@H](O)[C@@H](O)[C@@H](O[C@H]8[C@H](O)[C@@H](O)[C@@H](O[C@H]1[C@H](O)[C@H]2O)O[C@@H]8CO)O[C@@H]7CO)O[C@@H]6CO)O[C@@H]5CO)O[C@@H]4CO)O[C@@H]3CO`, the Potency is 31.8 µM (active) and inactive.
With `c1ccc(Nc2ccccc2)cc1`, the Potency is 4.48 µM (active) and 22.4 µM (active).
As to `Cc1ccc(C(=O)c2cc(O)c(O)c([N+](=O)[O-])c2)cc1`, the Potency result is “inactive”.
Turning to `Brc1cc(Oc2cc(Br)c(Br)c(Br)c2Br)c(Br)c(Br)c1Br`, the Potency was 10.1 µM (active) and inactive.
Take `CCCCC(CC)COC(=O)c1ccc(N(C)C)cc1` (stereo not given): the Potency was 40.1 µM (active) and 20 µM (active) and 6.92 µM (active).
Consider `C=C(C)C1CC=C(C)CC1` (stereo not given), for which the Potency entry is “inactive”.
In the case of `C[Si](C)(C)O[Si](C)(C)C`, the Potency entry was “inactive”.
Regarding `O=S(=O)(O)c1ccc(O)cc1`, the Potency entry was “inactive”.
Next, `O=C(c1ccccc1)c1ccccc1O`: 3.65 µM (active) and 22.4 µM (active); `COc1ccc(C(=O)CC(=O)c2ccc(C(C)(C)C)cc2)cc1`: 8.57 µM (active) and inactive; `Nc1ccc(Cl)cc1Cl`: “inactive”.
As for `CC1=CC2C3CC(C=C3C)C2C1` (stereo not given), the Potency result is “inactive and 39.9 µM (active)”.
Turning to `Cc1ccc(C)c(O)c1C`, the Potency entry is “inactive”.

These data come from PubChem BioAssay (Tox21).
